The values below come from PubChem BioAssay (Tox21).

Assay [1] is described as follows: qHTS assay to identify small molecule antagonists of the estrogen receptor alpha (ER-alpha) signaling pathway using the BG1 cell line in the presence of 0.1 nM 17-beta-estradiol - cell viability counter screen (AID 1259241). Further: nearly all actives have a fitted effect of over 40% in size. Further: potency means the concentration at half of the fitted maximal effect. In outline: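 Live-cell protease activity (CellTiter-Fluor fluorescence, 30 min) was read in the same wells after VM7Luc4E2 cells had been exposed to compounds with 0.1 nM 17beta-estradiol for 22 hr at 37C.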
Background: Quantitative high-throughput screening tests each substance at several concentrations.

Assay [2] in a line: qHTS assay to identify small molecule antagonists of the androgen receptor (AR) signaling pathway using the MDA cell line in the presence of 0.5 nM R1881 - cell viability counter screen (AID 1259242). Further: nearly all actives have a fitted effect of over 45% in size. Further: potency means the concentration at half of the fitted maximal effect. In outline: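 Cells seeded at 3,000/well and allowed 5 hr at 37C, 0% CO2 before compound transfer and R1881 (0.5 nM final) addition; 16 hr later, live-cell protease fluorescence indicated cytotoxicity.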

Assay [3] addresses Estrogen receptor (Homo sapiens) (UniProt P03372). The assay can be described thus: qHTS assay to identify small molecule antagonists of the estrogen receptor alpha (ER-alpha) signaling pathway using the BG1 cell line in the presence of 0.1 nM 17-beta-estradiol (AID 1259244). Further: nearly all actives have a fitted effect of over 50% in size. An outline of the steps: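 Luciferase signal from VM7Luc4E2 ERE-reporter cells, co-dosed with test compound and 0.1 nM final 17beta-estradiol for 22 h, read with ONE-Glo.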

Assay [4] can be described thus: qHTS assay to identify small molecule HDAC inhibitors - cell viability counter screen (AID 1259365). Further: series mostly up to about 92 µM; nearly all actives have a fitted effect of over 50% in size. In outline:
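HCT-116 (wild type), 1,500 cells/well, overnight 37C/5% CO2; compound in DMSO 2hr; CellTiter-Glo 30min RT; luminescence read.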

A short description of assay [5]: qHTS assay to identify small molecule agonists of the sonic hedgehog signaling (Shh) pathway - cell viability counter screen (AID 1259366). Further: nearly all actives have a fitted effect of over 50% in size. Further: potency means the concentration at half of the fitted maximal effect. In outline: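 CellTiter-Fluor fluorescence read-out, 1 hr at 37C, added after 23hr compound exposure. Cells: 3T3 Gli1-Luc, an NIH/3T3 clone with stably integrated Gli1-Luc reporter, plated 4hr before compound.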
Assay [6] is described as follows: qHTS assay to identify small molecule antagonists of the sonic hedgehog signaling (Shh) pathway - cell viability counter screen (AID 1259367). Further: nearly all actives have a fitted effect of over 55% in size. Further: potency means the concentration at half of the fitted maximal effect. An outline of the steps: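 Fluorescence read-out (CellTiter-Fluor, 1 hr at 37C) taken after 23 hr compound treatment of 3T3 Gli1-Luc cells stimulated with conditioned medium. Cells were seeded at 2,000 per well and pre-incubated 4 hr.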

Assay [7] is described as follows: qHTS assay to identify small molecule agonists of the sonic hedgehog signaling (Shh) pathway (AID 1259368; calls by dose curve;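 further: NIH/3T3-derived 3T3Gli1-Luc cells carrying a stable Gli1-driven firefly luciferase reporter; series mostly up to about 92 µM; nearly all actives have a fitted effect of over 15% in size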). An outline of the steps:
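Following a 24 hr incubation with DMSO-dissolved compounds at 37 C, 5% CO2, Gli1-Luc NIH/3T3-derived cells received luciferase reagent for 30 min at room temperature prior to luminescence measurement.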

Assay [8] is described as follows: qHTS assay to identify small molecule antagonists of the sonic hedgehog signaling (Shh) pathway (AID 1259369; calls by dose curve; further: nearly all actives have a fitted effect of over 45% in size). An outline of the steps: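 Read-out is luminescence from a firefly luciferase gene controlled by the Gli1 response element, in 3T3Gli1-Luc cells pre-incubated 4hr then exposed to compounds and conditioned medium for 24hr.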
Assay [9] deals with Estrogen receptor beta (Homo sapiens) (UniProt Q92731). The assay can be described thus: qHTS assay to identify small molecule agonists of the estrogen receptor beta (ER-beta) signaling pathway (AID 1259377; active means well fitted activation curve with a large enough effect in the signal ratio in the repeat runs, not every such curve was filed as active; the % refers to the signal ratio). In outline:
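Beta-lactamase reporter readout: fluorescence of LiveBLAzer B/G FRET substrate after 2 h at room temperature, following 16 h compound treatment of ER-beta-UAS-bla HEK293T cells at 37C in 2% charcoal-stripped FBS medium.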

The target is the same in assay [10]. The assay can be described thus: qHTS assay to identify small molecule antagonists of the estrogen receptor beta (ER-beta) signaling pathway (AID 1259378; active means well fitted inhibition curve with a large enough effect in the signal ratio in the repeat runs, not every such curve was filed as active; the % refers to the signal ratio). In outline:
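ER-beta-UAS-bla HEK293T cells in 2% charcoal-stripped FBS medium treated with compound plus 1nM final 17-beta-estradiol for 16 hr at 37C. Beta-lactamase reporter read by FRET substrate fluorescence after 2 hours at room temperature.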

Assay [11] is described as follows: qHTS assay to identify small molecule agonists of the androgen receptor (AR) signaling pathway in the presence of an antagonist - cell viability counter screen (AID 1259379). Further: nearly all actives have a fitted effect of over 25% in size. Further: potency means the concentration at half of the fitted maximal effect. An outline of the steps: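 Each compound was tested at 15 concentrations on MDA-kb2 cells in the presence of 3.0uM nilutamide. Viability was measured by CellTiter-Fluor fluorescence after a 16 hr incubation at 37C in a CO2-free atmosphere.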

Assay [12] can be described thus: qHTS assay to identify small molecule antagonists of the estrogen receptor beta (ER-beta) signaling pathway - cell viability counter screen (AID 1259382). Further: series mostly up to about 92 µM; nearly all actives have a fitted effect of over 55% in size. An outline of the steps: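 CellTiter-Glo ATP luminescence measured after the LiveBLAzer read in the same wells; ER-beta-UAS-bla HEK293T cells, 16 hr compound treatment with 1nM 17-beta-estradiol agonist at 37C, 5% CO2.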

Assay [13] has as its target Estrogen receptor (Homo sapiens) (UniProt P03372). The assay can be described thus: qHTS assay to identify small molecule agonists of the estrogen receptor alpha (ER-alpha) signaling pathway in the presence of an antagonist (AID 1259383; calls by dose curve; further: top concentration of the series differs between compounds; nearly all actives have a fitted effect of over 15% in size). An outline of the steps:
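Luminescent ERE-luciferase reporter, VM7Luc4E2 cells (endogenous ER-alpha); 10.0nM ICI-182,780 final; 15-point compound titration; 22hr at 37C; ONE-Glo, 30min RT.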

The nature of assay [14]: qHTS assay to identify small molecule agonists or antagonists of the thyroid stimulating hormone receptor (TSHR) signaling pathway - wild type cell line counter screen (AID 1259384; calls by dose curve). An outline of the steps:
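Wild-type Hek293 cells, 800/well, 18 h at 37C, then compound with Ro20-1724 for 30 min RT. cAMP by HTRF (cAMP-d2/anti-cAMP cryptate), 1 h RT, fluorescence read. 15 concentrations, triplicates.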

Assay [15] concerns the target Thyrotropin receptor (Homo sapiens) (UniProt P16473). Briefly: qHTS assay to identify small molecule antagonists of the thyroid stimulating hormone receptor (TSHR) signaling pathway (AID 1259385; calls by dose curve; further: nearly all actives have a fitted effect of over 20% in size). In outline: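 TSHR-HEK293 cells (800/well) plated 18 h, then compounds with Ro20-1724 and TSH at 1.5 ng/mL final, 30 min at room temperature. cAMP quantified by HTRF (cAMP-d2/anti-cAMP-cryptate, 1 h); 15 concentrations in triplicate.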

The nature of assay [16]: qHTS assay to identify small molecule HDAC inhibitors (AID 1259364).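 Further: wild-type HCT-116 cells with endogenous class I/II HDAC activity; top concentration of the series differs between compounds; nearly all actives have a fitted effect of over 45% in size.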 In outline: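 HCT-116 wt cells, 1,500/well, overnight attach. Compounds (DMSO) 2 h, 37 °C. HDAC-Glo I/II, 30 min RT. Luminescence.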
A short description of assay [17]: qHTS assay to identify small molecule agonists of the estrogen receptor beta (ER-beta) signaling pathway - cell viability counter screen (AID 1259380). Further: nearly all actives have a fitted effect of over 30% in size. In outline:
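Compounds dissolved in DMSO were pin-transferred onto ER-beta-UAS-bla HEK293T cells that had settled 6 hr, and exposure ran 16 hr at 37C. Following the reporter read, CellTiter-Glo luminescence after 30 min at room temperature indicated cytotoxicity.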

Assay [18] deals with Androgen receptor (Homo sapiens) (UniProt P10275). Briefly: qHTS assay to identify small molecule agonists of the androgen receptor (AR) signaling pathway in the presence of an antagonist (AID 1259381; calls by dose curve; further: nearly all actives have a fitted effect of over 15% in size). In outline:
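Plated MDA-kb2 cells (3,000/well) were pre-incubated 5hr, given nilutamide (3.0uM final) or buffer, then dosed with compounds in DMSO at 15 concentrations. Luciferase activity was quantified by luminescence after 16hr at 37C.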

Values without a mark were called inactive. Records with an inconclusive call do not appear. The source made the active and inactive calls. Unless noted, the call rests on the fitted dose curve; in most records, active means well fitted curve in the direction sought with a large enough effect in the repeat runs; inconclusive means weak or mixed curves; inactive means no such curve, though single readings can be large; an effect the other way counts as inactive or inconclusive.

Chain of Estrogen receptor (Homo sapiens) (P03372 whole entry, looked up): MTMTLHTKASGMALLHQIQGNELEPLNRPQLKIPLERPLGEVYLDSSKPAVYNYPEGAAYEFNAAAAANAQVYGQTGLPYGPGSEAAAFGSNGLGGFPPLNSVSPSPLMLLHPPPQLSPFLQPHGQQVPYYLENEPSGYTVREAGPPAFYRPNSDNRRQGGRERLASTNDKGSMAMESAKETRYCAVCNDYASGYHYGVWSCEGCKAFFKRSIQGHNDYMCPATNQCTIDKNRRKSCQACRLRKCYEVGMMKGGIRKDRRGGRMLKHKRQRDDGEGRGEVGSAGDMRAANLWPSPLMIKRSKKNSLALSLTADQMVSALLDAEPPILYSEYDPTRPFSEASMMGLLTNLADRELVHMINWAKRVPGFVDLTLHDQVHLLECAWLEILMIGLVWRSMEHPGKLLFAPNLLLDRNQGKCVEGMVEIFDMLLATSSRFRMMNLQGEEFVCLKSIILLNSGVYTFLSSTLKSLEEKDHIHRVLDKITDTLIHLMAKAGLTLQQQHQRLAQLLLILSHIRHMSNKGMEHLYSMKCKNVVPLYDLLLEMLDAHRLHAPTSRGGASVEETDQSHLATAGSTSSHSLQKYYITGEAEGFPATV
Chain of Estrogen receptor beta (Homo sapiens) (Q92731 whole entry, looked up): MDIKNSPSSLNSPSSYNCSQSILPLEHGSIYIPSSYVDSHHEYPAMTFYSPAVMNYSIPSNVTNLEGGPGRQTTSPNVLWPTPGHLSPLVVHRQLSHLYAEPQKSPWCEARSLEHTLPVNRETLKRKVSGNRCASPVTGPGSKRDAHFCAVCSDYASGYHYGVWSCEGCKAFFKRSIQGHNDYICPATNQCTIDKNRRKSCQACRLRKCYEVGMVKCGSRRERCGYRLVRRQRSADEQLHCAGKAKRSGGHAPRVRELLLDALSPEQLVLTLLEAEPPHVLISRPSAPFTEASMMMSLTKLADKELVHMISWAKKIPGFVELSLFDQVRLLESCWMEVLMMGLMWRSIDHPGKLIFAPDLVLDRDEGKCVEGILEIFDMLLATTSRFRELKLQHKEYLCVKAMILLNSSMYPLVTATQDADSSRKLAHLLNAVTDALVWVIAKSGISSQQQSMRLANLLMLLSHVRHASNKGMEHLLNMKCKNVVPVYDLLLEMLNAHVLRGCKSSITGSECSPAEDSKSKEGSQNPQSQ
Chain of Thyrotropin receptor (Homo sapiens) (P16473 whole entry, looked up): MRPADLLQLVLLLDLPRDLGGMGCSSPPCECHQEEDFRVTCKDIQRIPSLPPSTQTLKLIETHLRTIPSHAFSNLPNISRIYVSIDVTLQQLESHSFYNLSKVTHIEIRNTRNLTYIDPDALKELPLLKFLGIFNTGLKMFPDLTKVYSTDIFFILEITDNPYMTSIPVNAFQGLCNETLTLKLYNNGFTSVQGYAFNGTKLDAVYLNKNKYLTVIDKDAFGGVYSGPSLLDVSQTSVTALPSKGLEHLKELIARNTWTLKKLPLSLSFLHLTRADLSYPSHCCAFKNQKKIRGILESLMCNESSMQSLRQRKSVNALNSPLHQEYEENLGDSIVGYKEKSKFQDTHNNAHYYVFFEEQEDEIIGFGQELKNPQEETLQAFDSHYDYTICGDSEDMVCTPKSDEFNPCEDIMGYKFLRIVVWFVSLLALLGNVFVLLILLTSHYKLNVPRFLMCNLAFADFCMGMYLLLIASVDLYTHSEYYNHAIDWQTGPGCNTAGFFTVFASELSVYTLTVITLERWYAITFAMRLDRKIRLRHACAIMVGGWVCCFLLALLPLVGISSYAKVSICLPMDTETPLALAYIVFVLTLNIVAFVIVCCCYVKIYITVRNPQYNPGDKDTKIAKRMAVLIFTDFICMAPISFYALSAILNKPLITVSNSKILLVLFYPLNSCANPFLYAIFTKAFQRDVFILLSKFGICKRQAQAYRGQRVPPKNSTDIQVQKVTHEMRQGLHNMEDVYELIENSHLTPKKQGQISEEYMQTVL
Chain of Androgen receptor (Homo sapiens) (P10275 whole entry, looked up): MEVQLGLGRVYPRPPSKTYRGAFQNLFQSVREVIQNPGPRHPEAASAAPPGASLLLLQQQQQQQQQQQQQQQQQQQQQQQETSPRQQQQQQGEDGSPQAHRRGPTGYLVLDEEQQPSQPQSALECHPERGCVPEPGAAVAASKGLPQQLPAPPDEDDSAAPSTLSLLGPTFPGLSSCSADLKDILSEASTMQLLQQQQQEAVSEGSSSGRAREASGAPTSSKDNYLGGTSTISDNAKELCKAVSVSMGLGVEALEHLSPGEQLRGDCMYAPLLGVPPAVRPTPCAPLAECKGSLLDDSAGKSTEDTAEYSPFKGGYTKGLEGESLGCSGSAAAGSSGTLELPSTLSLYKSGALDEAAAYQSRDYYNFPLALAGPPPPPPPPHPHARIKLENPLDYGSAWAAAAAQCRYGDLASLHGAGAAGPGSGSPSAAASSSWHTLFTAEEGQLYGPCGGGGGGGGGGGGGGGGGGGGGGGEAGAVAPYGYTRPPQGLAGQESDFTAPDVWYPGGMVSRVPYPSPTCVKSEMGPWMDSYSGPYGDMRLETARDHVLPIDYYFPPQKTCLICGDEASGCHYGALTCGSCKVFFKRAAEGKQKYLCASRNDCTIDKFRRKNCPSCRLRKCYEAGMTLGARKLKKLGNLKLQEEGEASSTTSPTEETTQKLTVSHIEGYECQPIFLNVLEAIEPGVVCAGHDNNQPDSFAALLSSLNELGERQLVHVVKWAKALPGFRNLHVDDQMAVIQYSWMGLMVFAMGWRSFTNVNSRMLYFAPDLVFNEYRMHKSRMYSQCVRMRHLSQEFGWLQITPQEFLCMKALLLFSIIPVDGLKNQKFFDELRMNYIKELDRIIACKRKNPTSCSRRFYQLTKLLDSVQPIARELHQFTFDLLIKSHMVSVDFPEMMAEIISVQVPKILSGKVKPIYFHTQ

On to `O=C1c2ccccc2C(=O)C1c1ccc2cc(S(=O)(=O)O)cc(S(=O)(=O)O)c2n1`, for which the Potency in [1] was 58.9 µM (active); in [2], 58.9 µM (active); in [5] it was 29.5 µM (active); in [6] it was 29.5 µM (active); in [11], 29.5 µM (active). Further, the Potency result in [3], in assay [7], in assay [8], in assay [9], in [10] and in assay [12] was “inactive” in each case. Moreover, the Potency entry in assay [13] and in [15] was “inactive” throughout. Moreover, the result in assay [4] and in assay [14] was inactive.
With `CCCC1CCCC(=O)O1` (stereo not drawn), the Potency result in assay [1], in assay [2], in assay [3], in assay [16], in [5] and in [6] was “inactive” in each case. Besides, the Potency entry in assay [7], in assay [8], in [9], in assay [10], in [11] and in assay [17] was “inactive” in each case. Further, the Potency result in assay [12], in [13] and in assay [15] was “inactive” throughout. In assay [14], the outcome was inactive.
For the molecule `O=[N+]([O-])c1cccc(I)c1`, the Potency entry in assay [1], in assay [2], in assay [3], in assay [16], in [5] and in [6] was “inactive” each time. In addition, the Potency entry in assay [7], in assay [8], in [11], in assay [17], in assay [12] and in assay [13] was “inactive” in each case. In assay [15], the Potency entry was “inactive”. For the same molecule, the outcome in [14] was inactive.
On to `C=Cc1ccc(C=C)cc1`, for which the Potency entry in [1], in [2], in [3], in [16], in assay [5] and in assay [6] was “inactive” each time. In addition, the Potency entry in assay [7], in assay [8], in [9], in assay [10], in assay [11] and in assay [17] was “inactive” in each case. Moreover, the Potency entry in assay [12], in [13] and in assay [15] was “inactive” each time. The molecule was called inactive in [14].
For the molecule `COc1ccc(/C(C)=C/C(=O)O)c(OC)c1`, the Potency entry in assay [1], in assay [2], in assay [3], in assay [5], in [6] and in assay [7] was “inactive” each time. In addition, the Potency entry in assay [8], in assay [9], in assay [10], in assay [11], in assay [17] and in [12] was “inactive” each time. For the same molecule, the Potency entry in [13] and in [15] was “inactive” each time. Besides, the molecule was classed as inactive in [4] and in [14].
On to `O=C(O)c1cccnc1Nc1cccc(C(F)(F)F)c1`, for which the Potency result in assay [1], in assay [2], in [3], in assay [5], in [6] and in assay [7] was “inactive” each time. Moreover, the Potency entry in assay [8], in assay [11] and in [13] was “inactive” throughout. Moreover, the call in [4] was inactive.
Turning to `O=C(OCCN1CCOCC1)c1cccnc1Nc1cccc(C(F)(F)F)c1`, the Potency entry in assay [1], in assay [2], in [3], in assay [5], in [7] and in assay [8] was “inactive” throughout. Moreover, the Potency result in [11], in assay [18], in assay [12], in [13] and in [15] was “inactive” each time. Also, the molecule was classed as inactive in [4] and in [14].
For the molecule `O=C(OCCCCCOC(=O)c1ccccc1)c1ccccc1`, the Potency result in [1], in assay [2], in assay [3], in assay [5], in assay [6] and in assay [7] was “inactive” in each case. In addition, the Potency result in assay [8], in assay [11], in [17], in assay [12], in [13] and in assay [15] was “inactive” each time. For the same molecule, the outcome in [4] and in assay [14] was inactive.
`Cc1ccc(NC=O)c(C)c1`: the Potency result in [1], in assay [2], in [3], in [16], in [5] and in assay [6] was “inactive” each time. For the same molecule, the Potency entry in assay [7], in assay [8], in [11], in assay [17], in assay [12] and in [13] was “inactive” throughout. For the same molecule, in assay [15], the Potency result is “inactive”. The result in [14] was inactive.
